Records with an inconclusive call do not appear. Entries that show only a call come without a potency. The source made the active and inactive calls. Unless noted, the call rests on the fitted dose curve; in most records, active means well fitted curve in the direction sought with a large enough effect in the repeat runs; inconclusive means weak or mixed curves; inactive means no such curve, though single readings can be large; an effect the other way counts as inactive or inconclusive.
Assays:
[1] = qHTS assay for small molecule agonists of the p53 signaling pathway (AID 651631; calls by dose curve; further: nearly all actives have a fitted effect of over 15% in size)
How it was run: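 We treat p53RE-bla HCT-116 cells with compounds for 16 h at 37 °C, add LiveBLAzer B/G FRET substrate for 2 h at room temperature, and measure fluorescence intensity.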

[2] = qHTS assay for small molecules that induce genotoxicity in human embryonic kidney cells expressing luciferase-tagged ATAD5 (AID 651632); further: nearly all actives have a fitted effect of over 15% in size
How it was run: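 Genotoxicity read-out via ATAD5-luciferase: HEK293T cells, 16 hr compound incubation at 37C, Amplite detection.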

[3] = qHTS assay for small molecule agonists of the p53 signaling pathway - cell viability (AID 651633; calls by dose curve;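 further: p53RE-bla HCT reporter cells with a stable beta-lactamase p53 reporter; series mostly up to about 83 µM; nearly all actives have a fitted effect of over 30% in size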)
How it was run: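 p53RE-bla cells were treated with compound for 16 hours at 37 C. Cytotoxicity was then measured as CellTiter-Glo luminescence after 30 min at room temperature.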

[4] = qHTS assay for small molecules that induce genotoxicity in human embryonic kidney cells expressing luciferase-tagged ATAD5 - cell viability (AID 651634; calls by dose curve; further: nearly all actives have a fitted effect of over 25% in size)
How it was run: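 Live-cell protease activity (CellTiter-Fluor, fluorescence) indicates viability. HEK293T cells with luciferase-tagged ATAD5; 15.5 hr compound treatment at 37C.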

[5] = qHTS assay for small molecule disruptors of the mitochondrial membrane potential - cell viability (AID 720634; calls by dose curve;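 further: human HepG2 liver cancer cells; series mostly up to about 83 µM; nearly all actives have a fitted effect of over 20% in size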)
How it was run: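 Human hepatoma HepG2 cells were treated for 1 hr with test chemicals, then given m-MPI dye and CellTiter-Glo. Cell viability reflects luminescence proportional to cellular ATP.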

[6] = qHTS assay for small molecule disruptors of the mitochondrial membrane potential (AID 720635)
How it was run: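 HepG2 cells exposed to compound 1 hr at 37C, then Mito-MPS dye 30 min. Ratio read of aggregate (540/590 nm) versus monomer (490/535 nm) fluorescence.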

[7] = qHTS assay to test for compound auto fluorescence at 590 nm (red) in HepG2 cells (AID 720674)
How it was run: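 Seeding: 2,000 HepG2 cells/well, MEM/10% FBS, overnight 37 C. Dosing: compound vs DMSO. Incubation: 1 hr, 37 C, 5% CO2. Read: fluorescence 540 ex/590 em, Rose Bengal sodium as red reference.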

[8] = qHTS assay to test for compound auto fluorescence at 535 nm (green) in HepG2 cells (AID 720675)
[9] = qHTS assay to test for compound auto fluorescence at 460 nm (blue) in HEK293 cells (AID 720678)
How it was run: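 HEK293 cells (2,000/well, medium with 10% dialyzed FBS) attached 4-5 hr, then exposed to compound overnight at 37C, 5% CO2. Blue fluorescence read at 405/460 nm, with triamterene as reference fluorophore.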

[10] = qHTS assay to test for compound auto fluorescence at 590 nm (red) in HEK293 cells (AID 720679)
How it was run: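 HEK293 cells (2,000/well, 10% dialyzed FBS) attached 4-5 hr, then dosed with compound or DMSO and incubated overnight at 37C, 5% CO2. Red fluorescence read at 540/590 nm, Rose Bengal sodium as reference fluorophore.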

[11] = qHTS assay to test for compound auto fluorescence at 535 nm (green) in HEK293 cells (AID 720680)
[12] = qHTS assay to test for compound auto fluorescence at 460 nm (blue) in HEK293 cell free culture (AID 720681)
How it was run: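 Compounds were added to cell-free DMEM with 10% FBS and fluorescence read directly. The blue channel used 405 nm excitation and 460 nm emission, with triamterene as the reference fluorophore.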

[13] = qHTS assay to test for compound auto fluorescence at 535 nm (green) in HEK293 cell free culture (AID 720682)
How it was run: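 Green-channel intensity (Ex/Em 485/535 nm) was recorded from compound-treated wells containing only DMEM with 10% FBS. Fluorescein provided the equivalency standard.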

[14] = qHTS assay to test for compound auto fluorescence at 590 nm (red) in HEK293 cell free culture (AID 720683)
How it was run: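 Cell-free wells of DMEM with 10% FBS received compound, and intrinsic fluorescence was read at excitation/emission 540/590 nm. Values expressed as equivalence to Rose Bengal sodium.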

[15] = qHTS assay to test for compound auto fluorescence at 590 nm (red) in HepG2 cell free culture (AID 720684)
How it was run: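 Compound was pinned into wells holding MEM with 10% FBS and no cells, and red fluorescence was read at Ex/Em 540/590 nm. Signal is expressed as auto fluorescence equivalency relative to Rose Bengal sodium.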

[16] = qHTS assay to test for compound auto fluorescence at 460 nm (blue) in HepG2 cell free culture (AID 720685)
How it was run: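 Compound (23 nL) or DMSO pinned into cell-free MEM with 10% FBS; blue fluorescence read at 405/460 nm excitation/emission, expressed as auto-fluorescence equivalency to triamterene.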

[17] = qHTS assay to test for compound auto fluorescence at 535 nm (green) in HepG2 cell free culture (AID 720686)
[18] = qHTS assay to test for compound auto fluorescence at 460 nm (blue) in HepG2 cells (AID 720687)
How it was run: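 HepG2 cells in MEM with 10% FBS, attached overnight at 37 C, were exposed to compound or DMSO for 1 hr at 37 C, 5% CO2. Blue fluorescence was read at 405/460 nm, with triamterene as reference fluorophore.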

[19] = molecular target: Glucocorticoid receptor (Homo sapiens) (UniProt P04150); test: qHTS assay to identify small molecule agonists of the glucocorticoid receptor (GR) signaling pathway (AID 720691; active means well fitted activation curve with a large enough effect in the signal ratio in the repeat runs, not every such curve was filed as active; the % refers to the signal ratio; further: potency means the concentration at half of the fitted maximal effect)
Chain of Glucocorticoid receptor (Homo sapiens) (P04150 whole entry, looked up): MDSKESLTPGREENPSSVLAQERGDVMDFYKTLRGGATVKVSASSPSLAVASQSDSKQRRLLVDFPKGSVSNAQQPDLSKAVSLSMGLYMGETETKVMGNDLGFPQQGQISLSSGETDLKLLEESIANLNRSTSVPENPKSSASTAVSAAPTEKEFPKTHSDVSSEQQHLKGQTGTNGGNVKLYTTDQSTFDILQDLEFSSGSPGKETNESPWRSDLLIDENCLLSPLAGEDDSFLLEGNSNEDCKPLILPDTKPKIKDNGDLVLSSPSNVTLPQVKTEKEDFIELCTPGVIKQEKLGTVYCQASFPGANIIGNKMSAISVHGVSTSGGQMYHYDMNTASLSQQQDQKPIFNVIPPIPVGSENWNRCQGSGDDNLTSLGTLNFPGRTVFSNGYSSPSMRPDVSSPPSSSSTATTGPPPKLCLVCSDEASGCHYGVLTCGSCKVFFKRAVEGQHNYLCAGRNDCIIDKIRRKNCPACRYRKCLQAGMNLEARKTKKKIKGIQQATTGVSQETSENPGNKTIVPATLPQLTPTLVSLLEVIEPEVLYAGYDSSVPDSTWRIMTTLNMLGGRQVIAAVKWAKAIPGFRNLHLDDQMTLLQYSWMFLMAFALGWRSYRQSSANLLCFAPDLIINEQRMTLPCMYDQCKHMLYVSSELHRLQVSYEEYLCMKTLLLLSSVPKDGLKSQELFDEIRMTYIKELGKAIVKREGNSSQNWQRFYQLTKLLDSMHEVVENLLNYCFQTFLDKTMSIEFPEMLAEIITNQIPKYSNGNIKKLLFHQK
How it was run: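 Beta-lactamase reporter activity, read as fluorescence intensity, was measured in GR-bla HeLa cells exposed to compounds for 18 h at 37 C and then loaded with LiveBLAzer B/G FRET substrate for 2 h at room temperature.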

[20] = molecular target: Glucocorticoid receptor (Homo sapiens) (UniProt P04150); test: qHTS assay to identify small molecule antagonists of the glucocorticoid receptor (GR) signaling pathway (AID 720692; active means well fitted inhibition curve with a large enough effect in the signal ratio in the repeat runs, not every such curve was filed as active; the % refers to the signal ratio)
How it was run: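 Fluorescence from cleaved LiveBLAzer B/G FRET substrate reports GRE-driven beta-lactamase in HeLa cells; compounds are tested against 5 nM dexamethasone (final) over 18 h at 37 C, substrate incubation 2 h at room temperature.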

Compound	outcome [1]	Potency [2]	outcome [3]	Potency [4]	Potency [5]	Potency [6]	outcome [7]	outcome [8]	outcome [9]	outcome [10]	outcome [11]	outcome [12]	outcome [13]	outcome [14]	outcome [15]	outcome [16]	outcome [17]	outcome [18]	Potency [19]	Potency [20]
CCCCCCCCS(=O)(=O)Cl	inactive	inactive	inactive	inactive	inactive	inactive	inactive	inactive	inactive	inactive	inactive	inactive	inactive	inactive	inactive	inactive	inactive	inactive	inactive	–
O=c1n(CCO)c(=O)n(CCO)c(=O)n1CCO	inactive	inactive	inactive	inactive	inactive	inactive	inactive	inactive	inactive	inactive	inactive	inactive	inactive	inactive	inactive	inactive	inactive	inactive	–	–
CN(C)CCCSc1ccccc1NC(=O)/C=C/c1ccccc1	inactive	inactive	inactive	inactive	inactive	inactive	inactive	inactive	inactive	inactive	inactive	inactive	–	inactive	inactive	inactive	inactive	inactive	inactive	inactive
Cc1cccc(C)c1NC(=O)C(C)N (stereo not given)	inactive	inactive	inactive	inactive	inactive	inactive	inactive	inactive	inactive	inactive	inactive	inactive	inactive	inactive	inactive	inactive	inactive	inactive	inactive	inactive
CCN(CC)CCNC(=O)c1cc(S(C)(=O)=O)ccc1OC	inactive	inactive	inactive	inactive	inactive	inactive	inactive	inactive	inactive	inactive	inactive	inactive	inactive	inactive	inactive	inactive	inactive	inactive	inactive	inactive
O=C(O)COc1nn(Cc2ccccc2)c2ccccc12	inactive	inactive	inactive	inactive	inactive	inactive	inactive	inactive	inactive	inactive	inactive	inactive	inactive	inactive	inactive	inactive	inactive	inactive	inactive	inactive
NS(=O)(=O)c1ccc(C(=O)O)cc1	inactive	inactive	inactive	inactive	inactive	inactive	inactive	inactive	inactive	inactive	inactive	inactive	–	inactive	inactive	inactive	inactive	inactive	inactive	inactive
Cn1cc(S(C)=O)c(=O)c2ccc(F)cc21 (stereo not given)	inactive	inactive	inactive	inactive	inactive	inactive	inactive	inactive	inactive	inactive	inactive	inactive	inactive	inactive	inactive	inactive	inactive	inactive	inactive	inactive
OC[C@]1(O)OC[C@@H](O)[C@H](O)[C@@H]1O	inactive	inactive	inactive	inactive	inactive	inactive	inactive	inactive	inactive	inactive	inactive	inactive	inactive	inactive	inactive	inactive	inactive	inactive	–	–
Oc1ccc(C2CNCCc3c2cc(O)c(O)c3Cl)cc1 (stereo not given)	inactive	inactive	inactive	inactive	inactive	inactive	inactive	inactive	inactive	inactive	inactive	inactive	inactive	inactive	inactive	inactive	inactive	inactive	inactive	inactive
C1OCOCO1	inactive	inactive	inactive	inactive	inactive	inactive	inactive	inactive	inactive	inactive	inactive	inactive	inactive	inactive	inactive	inactive	inactive	inactive	inactive	inactive
CC(=O)OCC(=O)[C@@]1(O)CCC2C3CCC4=CC(=O)CC[C@]4(C)C3[C@@H](O)C[C@@]21C (stereo not given in full)	inactive	inactive	inactive	inactive	inactive	inactive	inactive	inactive	inactive	inactive	inactive	inactive	inactive	inactive	inactive	inactive	inactive	inactive	134 nM (active)	–
C[C@H]1C[C@@H](O)CC(C)(C)C1	inactive	inactive	inactive	inactive	inactive	inactive	inactive	inactive	inactive	inactive	inactive	inactive	inactive	inactive	inactive	inactive	inactive	inactive	inactive	inactive
O=C(CCCN1CCN(c2ccccn2)CC1)c1ccc(F)cc1	inactive	inactive	inactive	inactive	inactive	inactive	inactive	inactive	inactive	inactive	inactive	inactive	inactive	inactive	inactive	inactive	inactive	inactive	–	–

— PubChem BioAssay (Tox21)
